# From PubChem BioAssay (EPA / NIEHS)
# A structure can be active in one record and inactive in another. Activity calls are given as the source filed them. The calls were made as follows: active = hit-call score of the fitted dose curve at least 0.9, where 1 is the maximum; inactive = score below 0.9.
# What was measured:
# Conditions in all cases: mRNA level, 48 h; actives raise or lower the signal
# [1] = read-out: JUN Transcription Factor, JUN (gene 3725); test: LTEA_HepaRG_JUN: Life Technologies and Expression Analysis (LTEA) Assay for JUN Transcription Factor using HepaRG (AID 2283513)
# Procedure, shortened: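 Human HepaRG liver cells receive test chemicals in 0.5% DMSO for 48 h across an eight-point range topping at 100 uM. Expression changes in JUN are scored in both directions against the DMSO vehicle.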
# [2] = read-out: Lipase C (LIPC), LIPC (gene 3990); test: LTEA_HepaRG_LIPC: Life Technologies and Expression Analysis (LTEA) Assay for Lipase C (LIPC) using HepaRG (AID 2283514)
# Procedure, shortened: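 Read-out is LIPC transcript level by TaqMan qRT-PCR, normalized to three housekeeping genes, after 48 h chemical treatment of human HepaRG liver cells. Curves span eight concentrations topping at 100 uM; activity in either direction scored relative to 0.5% DMSO.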
# [3] = read-out: Lipoprotein lipase (LPL), LPL (gene 4023); test: LTEA_HepaRG_LPL: Life Technologies and Expression Analysis (LTEA) Assay for Lipoprotein lipase (LPL) using HepaRG (AID 2283515)
# Procedure, shortened: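 Read-out is LPL transcript level by qRT-PCR, normalized to three housekeeping genes and fitted bidirectionally against the DMSO control. Human HepaRG cells received chemicals for 48 h at up to 100 uM.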
# [4] = read-out: MicroRNA 122 (MIR122), gene 406906; test: LTEA_HepaRG_MIR122: Life Technologies and Expression Analysis (LTEA) Assay for MicroRNA 122 (MIR122) using HepaRG (AID 2283516); also: the transcript read is the microRNA miR-122
# Procedure, shortened: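 HepaRG, 48 h exposure, 8-pt half-log from 100 uM, 0.5% DMSO; TaqMan qRT-PCR; bidirectional fit vs DMSO.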
# [5] = read-out: matrix metalloproteinase-10 (MMP10), MMP10 (gene 4319); test: LTEA_HepaRG_MMP10: Life Technologies and Expression Analysis (LTEA) Assay for matrix metalloproteinase-10 (MMP10) using HepaRG (AID 2283517)
# Procedure, shortened: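 Gain or loss of MMP10 mRNA is fitted relative to the 0.5% DMSO vehicle. The human hepatic line HepaRG receives a 48-hour serum-free exposure, in duplicate, with a maximum concentration of 100 uM.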
# MYC, MYC (gene 4609) = test: LTEA_HepaRG_MYC: Life Technologies and Expression Analysis (LTEA) Assay for MYC using HepaRG (AID 2283518)
# Procedure, shortened: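 Differentiated HepaRG cells exposed 48 h in serum-free induction medium to 8 concentrations (top 100 uM, half-log steps; 0.5% DMSO), duplicate. MYC mRNA measured by Fluidigm qRT-PCR, normalized to ACTB, GAPDH, POLR2A; bidirectional fit versus DMSO.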
# [6] = read-out: matrix metalloproteinase-3 (MMP3), MMP3 (gene 4314); test: LTEA_HepaRG_MMP3: Life Technologies and Expression Analysis (LTEA) Assay for matrix metalloproteinase-3 (MMP3) using HepaRG (AID 2283519)
# Procedure, shortened: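 HepaRG, human; 48 h dosing, 8 conc. (max 100 uM, half-log), duplicate, 0.5% DMSO. Readout: MMP3 transcript by Fluidigm TaqMan qRT-PCR, ACTB/GAPDH/POLR2A-normalised. Gain or loss fitted vs DMSO.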
# [7] = read-out: Paternally Expressed 10 (PEG10), PEG10 (gene 23089); test: LTEA_HepaRG_PEG10: Life Technologies and Expression Analysis (LTEA) Assay for Paternally Expressed 10 (PEG10) using HepaRG (AID 2283520);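 as to AC50: PEG10 transcript by qRT-PCR normalised to ACTB GAPDH and POLR2A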
# Procedure, shortened: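 Chemicals tested on HepaRG cells for 48 h, highest concentration 100 uM. PEG10 expression assessed by qRT-PCR relative to DMSO control.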
# [8] = read-out: Nuclear factor NF-kappa-B p105 subunit (Homo sapiens) (UniProt P19838); test: LTEA_HepaRG_NFKB1: Life Technologies and Expression Analysis (LTEA) Assay for Nuclear Factor Kappa B Subunit 1 (NFKB1) using HepaRG (AID 2283521)
# Procedure, shortened: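 NFKB1 transcript was measured by TaqMan qRT-PCR on Fluidigm arrays, normalised to three housekeeping genes and fitted in both directions against 0.5% DMSO. HepaRG cells were dosed in duplicate for 48 h in serum-free induction medium, eight half-log steps from 100 uM.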
# [9] = read-out: Phosphatase and tensin (PTEN), PTEN (gene 5728); test: LTEA_HepaRG_PTEN: Life Technologies and Expression Analysis (LTEA) Assay for Phosphatase and tensin (PTEN) using HepaRG (AID 2283523)
# Procedure, shortened: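 Read-out is PTEN transcript level by multiplexed TaqMan qRT-PCR after 48 h chemical treatment of human HepaRG cultures in serum-free induction medium. Concentrations spanned 100 uM downward in half-log steps, 0.5% DMSO throughout; activity fitted in both directions against vehicle.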
# [10] = read-out: solute carrier (SLC22A1), SLC22A1 (gene 6580); test: LTEA_HepaRG_SLC22A1: Life Technologies and Expression Analysis (LTEA) Assay for solute carrier (SLC22A1) using HepaRG (AID 2283524)
# Procedure, shortened: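 HepaRG (human liver line), 48 h dosing in serum-free induction medium; 8 conc., half-log down from 100 uM, 0.5% DMSO vehicle, duplicates. Endpoint: SLC22A1 mRNA, qRT-PCR, housekeeping-normalized; gain/loss fit vs DMSO.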
# [11] = read-out: Pyruvate Dehydrogenase Kinase 4 (PDK4), PDK4 (gene 5166); test: LTEA_HepaRG_PDK4: Life Technologies and Expression Analysis (LTEA) Assay for Pyruvate Dehydrogenase Kinase 4 (PDK4) using HepaRG (AID 2283525)
# Procedure, shortened: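 In this multiplexed human HepaRG expression assay, cells are treated 48 h with test chemicals across an eight-point range starting at 100 uM. PDK4 mRNA changes, normalized to ACTB/GAPDH/POLR2A, are fitted in both directions relative to vehicle.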
# [12] = read-out: NAD(P)H dehydrogenase [quinone] 1 (NQO1), NQO1 (gene 1728); test: LTEA_HepaRG_NQO1: Life Technologies and Expression Analysis (LTEA) Assay for NAD(P)H dehydrogenase [quinone] 1 (NQO1) using HepaRG (AID 2283526)
# Procedure, shortened: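 Human HepaRG hepatic cells received chemicals for 48 h in serum-free induction medium with 0.5% DMSO, up to 100 uM. Expression was assessed by TaqMan qRT-PCR against housekeeping controls and fitted bidirectionally against DMSO.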
# [13] = read-out: Nuclear factor erythroid 2-related factor 2 (Homo sapiens) (UniProt Q16236); test: LTEA_HepaRG_NFE2L2: Life Technologies and Expression Analysis (LTEA) Assay for Nuclear factor erythroid 2-related factor 2 (NFE2L2) Transcription Factor using HepaRG (AID 2283527)
# Procedure, shortened: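 Transcript level of NFE2L2 is the read-out, measured by microfluidic TaqMan qRT-PCR and normalized to three housekeeping genes. Human HepaRG cultures received test chemical for 48 h at up to 100 uM in half-log steps. Gain or loss of signal is fitted relative to 0.5% DMSO.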
# [14] = read-out: succinate dehydrogenase complex iron sulfur subunit B (SDHB), SDHB (gene 6390); test: LTEA_HepaRG_SDHB: Life Technologies and Expression Analysis (LTEA) Assay for succinate dehydrogenase complex iron sulfur subunit B (SDHB) using HepaRG (AID 2283528)
# Procedure, shortened: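 SDHB transcript level read by TaqMan qRT-PCR, housekeeping-normalised (ACTB, GAPDH, POLR2A), after 48 h chemical treatment of plated HepaRG cells; eight concentrations top 100 uM, half-log steps, 0.5% DMSO, duplicates; fitted both directions against DMSO.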
# [15] = read-out: Signal transducer and activator of transcription 3 (Homo sapiens) (UniProt P40763); test: LTEA_HepaRG_STAT3: Life Technologies and Expression Analysis (LTEA) Assay for Signal transducer and activator of transcription (STAT3) using HepaRG (AID 2283529)
# Procedure, shortened: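 Read-out is STAT3 mRNA level by qRT-PCR, normalized to three housekeeping genes, in human HepaRG liver cells treated for 48 h. Concentrations ran from 100 uM downward in half-log steps; curves were fitted for gain or loss relative to 0.5% DMSO.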
# [16] = read-out: sulfotransferase 2A1 (SULT2A1), SULT2A1 (gene 6822); test: LTEA_HepaRG_SULT2A1: Life Technologies and Expression Analysis (LTEA) Assay for sulfotransferase 2A1 (SULT2A1) using HepaRG (AID 2283531)
# Procedure, shortened: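 HepaRG human liver cells, 48 h exposure in serum-free induction medium to 8 half-log concentrations topping at 100 µM (0.5% DMSO), duplicate wells. SULT2A1 mRNA measured by TaqMan qRT-PCR, normalized to ACTB/GAPDH/POLR2A; bidirectional fit against DMSO.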
# [17] = read-out: Transforming Growth Factor (TGFA), TGFA (gene 7039); test: LTEA_HepaRG_TGFA: Life Technologies and Expression Analysis (LTEA) Assay for Transforming Growth Factor (TGFA) using HepaRG (AID 2283532)
# Procedure, shortened: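 HepaRG (human liver line), 48 h exposure, 8 conc. half-log down from 100 uM, 0.5% DMSO vehicle, duplicates; serum-free induction medium. TGFA mRNA by TaqMan qRT-PCR, ACTB/GAPDH/POLR2A normalization; gain/loss fit vs DMSO.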
# [18] = read-out: Protein phosphatase 2A (PPP2R4), PTPA (gene 5524); test: LTEA_HepaRG_PPP2R4: Life Technologies and Expression Analysis (LTEA) Assay for Protein phosphatase 2A (PPP2R4) using HepaRG (AID 2283522)
# Procedure, shortened: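 Gene-expression endpoint in HepaRG hepatic cells: 48 h treatment across eight half-log concentrations up to 100 uM in 0.5% DMSO. PPP2R4 mRNA by qRT-PCR, normalized to three endogenous control genes.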
# [19] = read-out: solute carrier (SLCO1B1), SLCO1B1 (gene 10599); test: LTEA_HepaRG_SLCO1B1: Life Technologies and Expression Analysis (LTEA) Assay for solute carrier (SLCO1B1) using HepaRG (AID 2283530)
# Procedure, shortened: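 Differentiated human HepaRG cells were exposed for 48 h in serum-free induction medium to eight half-log concentrations, top 100 uM, in 0.5% DMSO. SLCO1B1 mRNA was measured by qRT-PCR, normalized to ACTB, GAPDH and POLR2A, and fitted bidirectionally against DMSO.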
# Sequence of Signal transducer and activator of transcription 3 (Homo sapiens) (P40763 whole entry, looked up): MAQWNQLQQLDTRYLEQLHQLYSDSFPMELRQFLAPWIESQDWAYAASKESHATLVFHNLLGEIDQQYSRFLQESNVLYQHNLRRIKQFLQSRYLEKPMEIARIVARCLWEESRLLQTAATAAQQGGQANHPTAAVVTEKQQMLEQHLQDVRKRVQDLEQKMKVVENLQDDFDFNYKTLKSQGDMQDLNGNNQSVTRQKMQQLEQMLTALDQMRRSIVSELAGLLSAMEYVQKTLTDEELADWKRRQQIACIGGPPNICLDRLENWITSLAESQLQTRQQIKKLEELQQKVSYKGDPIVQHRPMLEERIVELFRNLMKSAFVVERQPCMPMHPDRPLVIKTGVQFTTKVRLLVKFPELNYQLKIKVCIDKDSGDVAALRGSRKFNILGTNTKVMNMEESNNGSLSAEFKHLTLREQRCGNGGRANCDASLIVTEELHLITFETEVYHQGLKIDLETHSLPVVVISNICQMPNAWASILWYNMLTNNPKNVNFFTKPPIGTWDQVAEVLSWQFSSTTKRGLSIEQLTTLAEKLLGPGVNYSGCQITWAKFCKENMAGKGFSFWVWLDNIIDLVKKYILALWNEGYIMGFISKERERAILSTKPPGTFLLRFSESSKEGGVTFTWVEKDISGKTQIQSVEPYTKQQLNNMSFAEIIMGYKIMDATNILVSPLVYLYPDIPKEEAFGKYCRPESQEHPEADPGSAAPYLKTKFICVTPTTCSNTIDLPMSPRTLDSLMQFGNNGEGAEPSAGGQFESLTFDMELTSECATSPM
# Sequence of Nuclear factor erythroid 2-related factor 2 (Homo sapiens) (Q16236 whole entry, looked up): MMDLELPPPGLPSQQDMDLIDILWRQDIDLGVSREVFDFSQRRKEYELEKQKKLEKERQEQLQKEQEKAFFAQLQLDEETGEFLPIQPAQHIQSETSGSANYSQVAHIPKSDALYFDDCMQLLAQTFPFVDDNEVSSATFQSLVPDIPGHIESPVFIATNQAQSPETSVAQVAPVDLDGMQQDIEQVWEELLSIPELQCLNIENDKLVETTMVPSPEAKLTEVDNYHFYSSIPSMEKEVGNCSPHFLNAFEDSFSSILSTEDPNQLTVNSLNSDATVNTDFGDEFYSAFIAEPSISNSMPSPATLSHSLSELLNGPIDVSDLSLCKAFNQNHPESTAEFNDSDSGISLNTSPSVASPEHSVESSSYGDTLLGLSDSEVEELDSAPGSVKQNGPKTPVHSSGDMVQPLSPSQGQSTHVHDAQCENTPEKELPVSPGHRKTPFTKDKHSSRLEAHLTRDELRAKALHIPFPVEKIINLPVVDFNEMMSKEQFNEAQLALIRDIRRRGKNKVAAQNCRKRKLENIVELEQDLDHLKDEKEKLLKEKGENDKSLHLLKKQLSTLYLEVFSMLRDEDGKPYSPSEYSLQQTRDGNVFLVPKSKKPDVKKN
# Sequence of Nuclear factor NF-kappa-B p105 subunit (Homo sapiens) (P19838 whole entry, looked up): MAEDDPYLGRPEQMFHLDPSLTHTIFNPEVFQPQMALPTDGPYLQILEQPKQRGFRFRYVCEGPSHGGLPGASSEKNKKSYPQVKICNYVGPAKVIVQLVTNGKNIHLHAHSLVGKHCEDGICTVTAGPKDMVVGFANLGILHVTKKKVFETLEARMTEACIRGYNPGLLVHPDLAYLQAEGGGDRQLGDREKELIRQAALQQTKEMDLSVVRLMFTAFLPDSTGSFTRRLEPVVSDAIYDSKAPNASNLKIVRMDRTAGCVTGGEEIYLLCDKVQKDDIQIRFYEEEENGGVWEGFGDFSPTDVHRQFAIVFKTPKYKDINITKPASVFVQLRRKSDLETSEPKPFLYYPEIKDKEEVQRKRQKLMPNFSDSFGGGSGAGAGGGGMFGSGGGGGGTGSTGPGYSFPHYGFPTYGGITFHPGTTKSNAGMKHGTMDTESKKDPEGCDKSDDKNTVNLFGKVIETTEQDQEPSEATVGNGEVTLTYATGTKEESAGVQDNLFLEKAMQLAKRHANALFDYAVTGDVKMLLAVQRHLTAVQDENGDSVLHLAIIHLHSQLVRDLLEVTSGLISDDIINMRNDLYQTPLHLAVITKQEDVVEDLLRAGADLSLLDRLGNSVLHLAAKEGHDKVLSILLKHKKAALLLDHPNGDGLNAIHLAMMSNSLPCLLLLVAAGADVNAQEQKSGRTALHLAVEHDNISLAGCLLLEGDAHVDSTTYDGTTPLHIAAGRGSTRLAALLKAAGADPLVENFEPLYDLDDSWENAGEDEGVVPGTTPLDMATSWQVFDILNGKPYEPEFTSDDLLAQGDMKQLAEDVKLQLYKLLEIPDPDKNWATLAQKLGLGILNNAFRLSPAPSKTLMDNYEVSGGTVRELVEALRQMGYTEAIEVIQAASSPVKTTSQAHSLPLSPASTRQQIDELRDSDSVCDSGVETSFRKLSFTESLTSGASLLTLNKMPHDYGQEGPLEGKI
compound,measurement,setting,value
CCOCN(C(=O)CCl)c1c(C)cccc1CC,outcome,[1],inactive
same,AC50,[2],88.4 µM (active)
same,outcome,[3],inactive
same,AC50,[4],50 µM (active)
same,outcome,[5],inactive
same,outcome,"MYC, MYC (gene 4609)",inactive
same,outcome,[6],inactive
same,outcome,[7],inactive
same,AC50,[8],0.338 µM (active)
same,outcome,[9],inactive
same,AC50,[10],81.1 µM (active)
same,AC50,[11],50 µM (active)
same,outcome,[12],inactive
same,outcome,[13],inactive
same,outcome,[14],inactive
same,outcome,[15],inactive
same,AC50,[16],83.8 µM (active)
same,outcome,[17],inactive
O=C(NC(=O)c1c(F)cccc1F)Nc1ccc(OC(F)(F)C(F)OC(F)(F)F)c(Cl)c1 (centres undefined),outcome,[1],inactive
same,outcome,[2],inactive
same,outcome,[3],inactive
same,outcome,[4],inactive
same,outcome,[5],inactive
same,outcome,"MYC, MYC (gene 4609)",inactive
same,outcome,[6],inactive
same,outcome,[7],inactive
same,outcome,[8],inactive
same,outcome,[9],inactive
same,outcome,[10],inactive
same,outcome,[11],inactive
same,outcome,[12],inactive
same,outcome,[13],inactive
same,outcome,[14],inactive
same,outcome,[15],inactive
same,outcome,[16],inactive
same,outcome,[17],inactive
O=C1c2ccccc2C(=O)N1SC(Cl)(Cl)Cl,outcome,[1],inactive
same,outcome,[2],inactive
same,outcome,[3],inactive
same,outcome,[4],inactive
same,outcome,[5],inactive
same,outcome,"MYC, MYC (gene 4609)",inactive
same,outcome,[6],inactive
same,outcome,[7],inactive
same,outcome,[8],inactive
same,outcome,[18],inactive
same,outcome,[9],inactive
same,outcome,[10],inactive
same,outcome,[11],inactive
same,outcome,[12],inactive
same,outcome,[13],inactive
same,outcome,[14],inactive
same,outcome,[15],inactive
same,outcome,[19],inactive
same,outcome,[16],inactive
same,outcome,[17],inactive
Cc1[nH]c(=O)n(C(C)(C)C)c(=O)c1Cl,outcome,[1],inactive
same,outcome,[2],inactive
same,outcome,[3],inactive
same,outcome,[4],inactive
same,outcome,[5],inactive
same,outcome,"MYC, MYC (gene 4609)",inactive
same,outcome,[6],inactive
same,outcome,[7],inactive
same,outcome,[8],inactive
same,outcome,[9],inactive
same,outcome,[10],inactive
same,outcome,[11],inactive
same,outcome,[12],inactive
same,AC50,[13],50 µM (active)
same,outcome,[14],inactive
same,outcome,[15],inactive
same,outcome,[16],inactive
same,outcome,[17],inactive
CC(C)(C)C(O)C(Oc1ccc(Cl)cc1)n1cncn1 (centres undefined),outcome,[1],inactive
same,outcome,[2],inactive
same,outcome,[3],inactive
same,outcome,[4],inactive
same,outcome,[5],inactive
same,outcome,"MYC, MYC (gene 4609)",inactive
same,AC50,[6],50 µM (active)
same,outcome,[6],inactive
same,AC50,[7],1.4 µM (active)
same,outcome,[7],inactive
same,outcome,[8],inactive
same,outcome,[9],inactive
same,outcome,[10],inactive
same,outcome,[11],inactive
same,outcome,[12],inactive
same,AC50,[13],9.92 µM (active)
same,outcome,[13],inactive
same,outcome,[14],inactive
same,outcome,[15],inactive
same,outcome,[16],inactive
same,outcome,[17],inactive
CCCN(CCC)c1c([N+](=O)[O-])cc(C(F)(F)F)cc1[N+](=O)[O-],outcome,[1],inactive
same,outcome,[2],inactive
same,outcome,[3],inactive
same,outcome,[4],inactive
same,outcome,[5],inactive
same,outcome,"MYC, MYC (gene 4609)",inactive
same,outcome,[6],inactive
same,outcome,[7],inactive
same,outcome,[8],inactive
same,outcome,[18],inactive
same,outcome,[9],inactive
same,outcome,[10],inactive
same,outcome,[11],inactive
same,outcome,[12],inactive
same,outcome,[13],inactive
same,outcome,[14],inactive
same,outcome,[15],inactive
same,outcome,[16],inactive
same,outcome,[17],inactive
